Compound activity: PubChem BioAssay, National Center for Advancing Translational Sciences (NCATS)
This excerpt belongs to a sample that is enriched for hits.
KDM4E inh – qHTS Assay for Inhibitors of Human Jumonji Domain Containing 2E (JMJD2E) | Lysine-specific demethylase 4E (Homo sapiens), B2RXH2 | JMJD2E catalytic domain, FDH-coupled NADH fluorescence (FDH is formaldehyde dehydrogenase) | Potency, µM (series often up to 57.1 µM), without a hit: top-dose activity change, negative = inhibition, actives largely listed as inhibitors | 1.6% of 230,000 active | AID 2147, 2009; active = well fitted inhibition curve with a large enough effect, not every such curve was filed as active; inconclusive = small, poorly fitted or top-dose-only effect, or another doubt; inactive = no such curve, though single readings can be large or run the other way;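 also: 0% = wells with enzyme and -100% = buffer wells without enzyme; nearly all actives have a fitted effect of over 50% in size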
Target sequence (B2RXH2 1-337 limits assumed): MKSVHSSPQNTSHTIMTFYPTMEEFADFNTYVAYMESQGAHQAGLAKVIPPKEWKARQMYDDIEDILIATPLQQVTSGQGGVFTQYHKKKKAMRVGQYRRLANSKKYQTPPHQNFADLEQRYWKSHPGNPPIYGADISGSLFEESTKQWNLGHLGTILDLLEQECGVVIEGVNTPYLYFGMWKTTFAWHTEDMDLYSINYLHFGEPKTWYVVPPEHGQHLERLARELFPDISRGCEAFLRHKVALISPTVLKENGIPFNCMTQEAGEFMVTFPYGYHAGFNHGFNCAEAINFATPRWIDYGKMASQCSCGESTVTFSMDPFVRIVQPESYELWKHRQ
BLM inh – qHTS Assay for Inhibitors of Bloom's syndrome helicase (BLM); RecQ-like DNA helicase BLM (Homo sapiens), P54132; recombinant BLM DNA unwinding, fluorescence dequenching; Potency, µM (titrated, usually from 56.1 µM), for the others: top-dose activity change, negative = inhibition, usual class: inhibitors; 0.2% of 350,000 active;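 also: plate controls were vehicle for no effect and no enzyme for full effect; nearly all actives have a fitted effect of over 35% in size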
RECQ1 inh – qHTS Assay for Inhibitors of RecQ-Like Dna Helicase 1 (RECQ1) | ATP-dependent DNA helicase Q1 (Homo sapiens), P46063 | RECQ1 DNA unwinding, red fluorescence kinetic read | Potency, µM (top dose mostly 57.3 µM), inactives show at the top dose activity, negative = inhibition, usual class: inhibitors | 0.54% of 240,000 active;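 also: plate controls were vehicle for no effect and no enzyme for full effect; nearly all actives have a fitted effect of over 30% in size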
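RECQ1T1 50 nM; forked duplex (20 bp + 30-nt ss tails) 200 nM, ATP 2 mM final; pH 8.0, 2 mM MgCl2, 2.5 ug/ml poly(dI-dC); 15 min compound preincubation; discontinuous kinetic read over 2 h at RT.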
APEX1 inh – qHTS Assay for Inhibitors of the Human Apurinic/apyrimidinic Endonuclease 1 (APE1); recombinant APE1, TAMRA/BHQ-2 abasic DNA cleavage fluorescence; Potency, µM (top dose mostly 65.8 µM), for the others: at the highest dose activity change, negative = inhibition, hits mostly inhibitors; 0.35% of 350,000 active; AID 2517, 2012;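 also: plate controls were vehicle for no effect and reference inhibitor for full effect; nearly all actives have a fitted effect of over 55% in size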
Target sequence (P27695 whole entry, looked up): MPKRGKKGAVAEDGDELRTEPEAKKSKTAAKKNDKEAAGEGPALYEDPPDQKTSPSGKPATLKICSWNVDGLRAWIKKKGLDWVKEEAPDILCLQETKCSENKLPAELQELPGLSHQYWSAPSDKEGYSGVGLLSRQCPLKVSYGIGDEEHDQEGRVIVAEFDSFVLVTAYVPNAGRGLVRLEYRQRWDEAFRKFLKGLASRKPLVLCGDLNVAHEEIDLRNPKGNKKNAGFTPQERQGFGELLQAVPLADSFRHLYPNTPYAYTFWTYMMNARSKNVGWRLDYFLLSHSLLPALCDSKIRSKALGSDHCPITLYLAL
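0.75 nM APE1 + cpd, 15 min RT; start w/ 50 nM TAMRA/BHQ-2 THF-abasic dsDNA; kinetic fluor 525/598 nm ×3 reads @60 s; Δ(read3−read1); normalized to DMSO and NSC13755 control wells.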
L3MBTL1 block – qHTS Assay for the Inhibitors of L3MBTL1; Lethal(3)malignant brain tumor-like protein 1 (Homo sapiens), Q9Y468; AlphaScreen L3MBTL1–H3K9me1 peptide binding; Potency, µM (highest dose often 57.1 µM), inactives show top-dose activity, negative = inhibition, actives largely listed as inhibitors; 0.66% of 230,000 active; also: nearly all actives have a fitted effect of over 60% in size
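L3MBTL1 50 nM + b-AHA-H3(1-15)K9me1 75 nM, 30 min RT; compound added, 30 min RT; streptavidin donor/Ni-chelate acceptor beads 10 ug/mL each final, 30 min RT dark; AlphaScreen read.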
Active calls of the source: *; i = inactive; ? = inconclusive; · = no result given; [ ] = another dose, or the depositor's remark. Unless noted, calls follow the shape of the dose curve; as a rule, active = well fitted curve in the direction sought with a large enough effect; inconclusive = small, poorly fitted or top-dose-only effect, or another doubt; inactive = no such curve, though single readings can be large; an effect the other way counts as inactive or inconclusive. Unless noted, % is scaled to controls: 0 for no effect and ±100 for the full control effect; potency is read from the fitted curve at half-maximal effect.

SMILES	KDM4E inh	BLM inh	RECQ1 inh	APEX1 inh	L3MBTL1 block
CCCC1=NN2C(=N)/C(=C\c3cc(C)n(-c4cccc(C)c4)c3C)C(=O)N=C2S1	8.91µM*	1.0%	0.0%	1.4%	-0.8%
CCCn1nnnc1NCc1cccc(OC)c1OCC	·	-1.7%	·	2.3%	0.6%
C#CCOCCOCCOCCNc1nc(N2CCN(C(=O)[C@H](CCCCN)n3cc(C(N)CO)nn3)CC2)nc(N2CCN(C(=O)[C@H](CCC(=O)O)n3cc(C(N)CC(C)C)nn3)CC2)n1 (some centres undefined)	20µM*	-1.6%	-5.0%	8.2%	·
Cc1c(Br)c(C(F)(F)F)nn1CC(=O)N1CCCC1	-7.0%	3.9%	i	0.1%	·
Cc1nc2ccc(N=NC3=C(O)CC(C)(C)CC3=O)cc2s1	-18.3%	-0.5%	0.4%	1.3%	-5.0%
Nc1ccccc1Sc1ccc(C(=O)c2ccccc2C(=O)O)cc1[N+](=O)[O-]	?	-4.6%	-3.8%	-2.0%	-11.4%
FC(F)(F)c1ccccc1-c1nc(N2CCOCC2)c2ccccc2n1	·	-11.4%	-1.3%	25.1µM*	·
O=C1NN(c2ccccc2)C(=O)/C1=C\c1ccc(-c2cc([N+](=O)[O-])ccc2O)o1	?	-6.4%	28.2µM*	6.3%	?
COCCOC(=O)c1[nH]c2c(c1C)C(=O)CC(c1ccc(N(C)C)cc1)C2 (centres undefined)	-4.9%	-10.4%	-10.4%	-1.8%	-20.9%
Nc1c(C(=O)Nc2ccc(Br)cc2)sc2nc(-c3ccco3)ccc12	?	-20.6%	-22.4%	-13.5%	1.0%
Cc1c(NC(=S)N/N=C/c2cc([N+](=O)[O-])ccc2O)c(=O)n(-c2ccccc2)n1C	8.91µM*	-21.3%	i	0.2%	31.6µM*
CCNc1ccc(Br)cc(C(=O)/C=C/c2c(Cl)cccc2Cl)c1=O	?	?	1.3%	?	8.91µM*
O=c1cc(-c2ccc(O)c(O)c2)oc2ccc3ccccc3c12	·	·	·	0.423µM*	-9.5%
Cc1ccc(/C=c2/sc3n(c2=O)CCCN=3)o1	?	1.8%	-23.1%	-3.7%	-6.2%
CC12CCC(C(=O)N(CSC(=S)N/N=C\c3ccccc3O)C1=O)C2(C)C (centres undefined)	2.4%	-4.5%	5.2%	6.2%	5.62µM*
COc1ccc(-c2nn(-c3ccccc3)cc2C(=O)NCC2CCCO2)cc1 (centres undefined)	·	-3.7%	·	3.8%	·
CCCCn1c(O)c(/C=C2\C=Nc3ccccc32)c(=O)[nH]c1=O	·	-2.3%	·	20.2%	·
Cc1ccc2c(C)cc(=S)[nH]c2c1	-0.4%	-4.4%	-8.4%	-0.4%	3.6%
O=C(NCCc1c[nH]c2ccccc12)OCCSS(=O)(=O)O	?	-10.9%	-10.8%	-2.5%	3.1%
Cc1noc(NS(=O)(=O)c2ccc(N/C=C/C(=O)c3ccc4c(c3)OCO4)cc2)c1C	-17.6%	-1.5%	-11.5%	-5.1%	-3.1%
CC1(C)CC(=O)C2=C(C1)OC(N)=C(C#N)C2c1ccccc1[N+](=O)[O-] (centres undefined)	?	-4.2%	i	-2.5%	-0.5%
Cc1ccc(NC(=O)CN2C(=O)N/C(=C\c3cccn3-c3ccc([S+](N)(=O)[O-])cc3)C2=O)cc1	·	·	·	7.4%	·
O=C(N/N=C/c1c[nH]c2ccccc12)c1cc(-c2ccccc2)n[nH]1	-28.6%	-19.2%	25.1µM*	8.3%	-12.4%
Nc1nc2n(n1)C(c1ccc(Cl)cc1)CC(c1ccc(F)cc1)N2 (centres undefined)	2.9%	-0.8%	-12.6%	-5.3%	?
O=C1C=C(O)c2ccccc2C1=O	?	-3.3%	2.2%	-6.8%	·
SMILES	KDM4E inh	BLM inh	RECQ1 inh	APEX1 inh	L3MBTL1 block
Cc1cc(C)c(C)c(S(=O)(=O)N[C@@H](C)C(=O)OCc2cc(=O)n3cc(Br)ccc3n2)c1C	?	-25.3%	24.0%	-1.8%	12.6µM*
O=C(N=Nc1c(O)[nH]c2ccc([N+](=O)[O-])cc12)c1cc(-c2ccccc2Cl)nc2ccccc12	20.7%	3.98µM*	3.2%	5.2%	-9.4%
CCOc1cc(CNc2ccc(N3CCOCC3)cc2)cc(Br)c1OCC	-13.9%	-9.6%	?	3.4%	31.6µM*
Cc1cc([N+](=O)[O-])ccc1-c1ccc(C2Nc3ccccc3C(=O)N2O)o1 (centres undefined)	28.2µM*	-8.5%	-3.5%	12.7%	-4.7%
O=C(CSc1nc2ccccc2s1)N1N=C(c2cccs2)CC1c1ccc(F)cc1 (centres undefined)	?	-5.3%	-23.9%	-5.8%	-4.4%
O=C1OC2(c3cc(I)c(O)c(I)c3Oc3c2cc(I)c(O)c3I)c2c(Cl)c(Cl)c(Cl)c(Cl)c21	·	12.6µM*	10µM*	12.6µM*	·
O=c1c(OC2OC(CO)C(O)C(O)C2O)c(-c2ccc(O)c(O)c2)oc2cc(O)cc(O)c12 (centres undefined)	8.91µM*	-1.8%	-16.3%	?	?
O=c1cc(-c2ccccc2)oc2cc(O[C@@H]3O[C@H](CO)[C@@H](O)[C@H](O)[C@H]3O)c(O)c(O)c12	12.6µM*	1.8%	0.2%	?	·
COc1cc(N=Nc2cccc(S(N)(=O)=O)c2)c2ccccc2c1N	?	3.98µM*	i	?	-25.5%
O=C(CCC(=O)Nc1cccc(Cl)c1)N/N=C/c1cc([N+](=O)[O-])ccc1O	17.8µM*	-7.1%	-14.5%	8.3%	·
COc1ccccc1Oc1ccc2c(c1)C(=O)N(c1cccc(O)c1)C2=O	1.6%	-14.1%	-19.3%	-4.6%	-4.7%
NC(=O)COc1ccc(Cc2ncc(C(F)(F)F)cc2Cl)cc1	4.2%	-0.7%	i	6.6%	0.4%
COc1ccc(/C(C)=N/Nc2ccc(C(=O)O)cc2)cc1OC	6.4%	-4.9%	-0.4%	-2.8%	-1.5%
O=c1cc(-c2ccc(O)c(O)c2)oc2cc(O[C@@H]3O[C@H](CO)[C@@H](O)[C@H](O)[C@H]3O)cc(O)c12	·	-2.5%	-17.6%	?	3.98µM*
O=C(/C=C1\SC(=O)N(CC(=O)Nc2ccc(F)cc2)C1=O)Nc1ccc(Cl)cc1	11.6%	-1.9%	0.7%	-11.3%	-0.9%
Cc1ccc(S(=O)(=O)N(C(=O)c2ccncc2)c2ccc(OC(=O)c3ccncc3)c3ccccc23)cc1	15.8µM*	-9.3%	5.2%	-3.1%	-19.7%
COC(=O)CCN(C(=O)c1c(C)oc2ncnc(N3CCOCC3)c12)c1ccccc1	·	-1.1%	·	·	·
CCn1c(CC(=O)Nc2ccccc2F)nnc1SCC(=O)N1CCOCC1	·	-0.8%	·	1.8%	·
Cc1ccc(NC(=S)/C(=C(\[O-])c2ccc(Cl)s2)[n+]2cccc(CO)c2)cc1C	-6.0%	-10.2%	-17.4%	-2.1%	-3.2%
CC(C)C[C@H](NC(=O)c1[nH]cnc1C(=O)Nc1ccc(CNC(=O)OC(C)(C)C)cc1)C(=O)OCc1ccccc1	31.6µM*	-18.7%	8.0%	4.2%	·
CCc1cc2c(=O)c(-c3nc4ccccc4n3C)coc2c(CN2CCC(C)CC2)c1O	·	2.0%	·	3.0%	·
CCCCNC(=O)C1CCC(CNS(=O)(=O)c2ccc(C)cc2)CC1 (centres undefined)	0.1%	0.2%	i	6.8%	0.8%
O=C1OC2(c3ccccc31)c1cc(I)c(O)c(I)c1Oc1c2cc(I)c(O)c1I	·	22.4µM*	28.2µM*	26.7µM*	3.16µM*
